Assay results published in the supplement of paper PMC8728848.
This excerpt belongs to a sample that is enriched for the strongest signals.

Assays:
Assay in all cases: glycan array binding signal (z-score within array); higher = stronger binding
Conditions in all cases: glycan notation: IUPAC condensed, linker removed
[1] = molecular target: Fuc(a1-2)Gal(b1-4)[Fuc(a1-3)]GlcNAc(b1-3)GalNAc
In short: (§1)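 The Consortium for Functional Glycomics database supplied 3228 glycan arrays, of which those lacking an available protein sequence were dropped. The binding signal, a within-array Z-score, was averaged across arrays of the same protein sequence and across linkers. Negative scores can be read as non-binding.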

[2] = molecular target: Fuc(a1-2)[Gal(a1-3)]Gal(b1-3)GlcNAc
In short: as §1

[3] = molecular target: Fuc(a1-2)[Gal(a1-3)]Gal(b1-3)GlcNAc(b1-2)Man(a1-3)[Fuc(a1-2)[Gal(a1-3)]Gal(b1-3)GlcNAc(b1-2)Man(a1-6)]Man(b1-4)GlcNAc(b1-4)GlcNAc
In short: as §1

[4] = molecular target: Fuc(a1-2)[Gal(a1-3)]Gal(b1-3)GlcNAc(b1-2)Man(a1-3)[Fuc(a1-2)[Gal(a1-3)]Gal(b1-3)GlcNAc(b1-2)Man(a1-6)]Man(b1-4)GlcNAc(b1-4)[Fuc(a1-6)]GlcNAc
In short: as §1

[5] = molecular target: Fuc(a1-2)[Gal(a1-3)]Gal(b1-3)GlcNAc(b1-6)GalNAc
In short: as §1

[6] = molecular target: Fuc(a1-2)[Gal(a1-3)]Gal(b1-4)Glc
In short: as §1

[7] = molecular target: Fuc(a1-2)[Gal(a1-3)]Gal(b1-4)GlcNAc
In short: as §1

[8] = molecular target: Fuc(a1-2)[Gal(a1-3)]Gal(b1-4)GlcNAc(b1-2)Man
In short: as §1

[9] = molecular target: Fuc(a1-2)[Gal(a1-3)]Gal(b1-4)GlcNAc(b1-2)Man(a1-3)[Fuc(a1-2)[Gal(a1-3)]Gal(b1-4)GlcNAc(b1-2)Man(a1-6)]Man(b1-4)GlcNAc(b1-4)GlcNAc
In short: as §1

[10] = molecular target: Fuc(a1-2)[Gal(a1-3)]Gal(b1-4)GlcNAc(b1-2)Man(a1-3)[Fuc(a1-2)[Gal(a1-3)]Gal(b1-4)GlcNAc(b1-2)Man(a1-6)]Man(b1-4)GlcNAc(b1-4)[Fuc(a1-6)]GlcNAc
In short: as §1

[11] = molecular target: Fuc(a1-2)[Gal(a1-3)]Gal(b1-4)GlcNAc(b1-3)GalNAc
In short: as §1

[12] = molecular target: Fuc(a1-2)[Gal(a1-3)]Gal(b1-4)GlcNAc(b1-6)GalNAc
In short: as §1

[13] = molecular target: Fuc(a1-2)[Gal(a1-3)]Gal(b1-4)[Fuc(a1-3)]GlcNAc
In short: as §1

[14] = molecular target: Fuc(a1-3)[Gal(b1-4)]GlcNAc(b1-2)Man(a1-3)[Fuc(a1-3)[Gal(b1-4)]GlcNAc(b1-2)Man(a1-6)]Man(b1-4)GlcNAc(b1-4)GlcNAc
In short: as §1

[15] = molecular target: Fuc(a1-3)[Gal(b1-4)]GlcNAc(b1-3)Gal(b1-3)[Fuc(a1-4)]GlcNAc
In short: as §1

[16] = molecular target: Fuc(a1-3)[Gal(b1-4)]GlcNAc(b1-3)Gal(b1-4)[Fuc(a1-3)]GlcNAc(b1-3)Gal(b1-4)[Fuc(a1-3)]GlcNAc
In short: as §1

[17] = molecular target: Fuc(a1-3)[Gal(b1-4)]GlcNAc(b1-6)GalNAc
In short: as §1

[18] = molecular target: Fuc(a1-3)[Gal3S(b1-4)]GlcNAc6S
In short: as §1

[19] = molecular target: Gal(a1-3)Fuc(a1-2)Gal(b1-4)GlcNAc(b1-3)[Gal(a1-3)Fuc(a1-2)Gal(b1-4)GlcNAc(b1-6)]GalNAc
In short: as §1

[20] = molecular target: Gal(b1-3)GlcNAc(b1-2)Man(a1-3)[Gal(b1-3)GlcNAc(b1-2)Man(a1-6)]Man(b1-4)GlcNAc(b1-4)GlcNAc
In short: as §1

[21] = molecular target: Gal(b1-3)GlcNAc(b1-3)Gal(b1-4)GlcNAc(b1-3)Gal(b1-4)GlcNAc(b1-2)[Gal(b1-3)GlcNAc(b1-3)Gal(b1-4)GlcNAc(b1-3)Gal(b1-4)GlcNAc(b1-6)]Man(a1-6)[Gal(b1-3)GlcNAc(b1-3)Gal(b1-4)GlcNAc(b1-3)Gal(b1-4)GlcNAc(b1-2)Man(a1-3)]Man(b1-4)GlcNAc(b1-4)[Fuc(a1-6)]GlcNAc
In short: as §1

[22] = molecular target: Gal(b1-4)GlcNAc(b1-2)Man(a1-3)Man(b1-4)GlcNAc(b1-4)GlcNAc
In short: as §1

[23] = molecular target: Gal(b1-4)GlcNAc(b1-2)Man(a1-3)[GlcNAc(b1-2)Man(a1-6)]Man(b1-4)GlcNAc(b1-4)GlcNAc
In short: as §1

[24] = molecular target: Gal(b1-4)GlcNAc(b1-2)[Gal(b1-4)GlcNAc(b1-4)]Man(a1-3)[Gal(b1-4)GlcNAc(b1-2)Man(a1-6)]Man(b1-4)GlcNAc(b1-4)GlcNAc
In short: as §1

[25] = molecular target: Gal(b1-4)GlcNAc(b1-3)Gal(b1-3)GalNAc
In short: as §1

[26] = molecular target: Gal(b1-4)GlcNAc(b1-3)Gal(b1-3)GlcNAc
In short: as §1

[27] = molecular target: Gal(b1-4)GlcNAc(b1-3)Gal(b1-4)Glc
In short: as §1

[28] = molecular target: Gal(b1-4)GlcNAc(b1-3)Gal(b1-4)GlcNAc(b1-3)Gal(b1-4)GlcNAc(b1-2)Man(a1-3)[Gal(b1-4)GlcNAc(b1-3)Gal(b1-4)GlcNAc(b1-3)Gal(b1-4)GlcNAc(b1-2)Man(a1-6)]Man(b1-4)GlcNAc(b1-4)[Fuc(a1-6)]GlcNAc
In short: as §1

[29] = molecular target: Gal(b1-4)GlcNAc(b1-3)Gal(b1-4)GlcNAc(b1-3)Gal(b1-4)GlcNAc(b1-3)Gal(b1-4)GlcNAc(b1-3)Gal(b1-4)GlcNAc(b1-3)Gal(b1-4)GlcNAc(b1-2)Man(a1-3)[Gal(b1-4)GlcNAc(b1-3)Gal(b1-4)GlcNAc(b1-3)Gal(b1-4)GlcNAc(b1-3)Gal(b1-4)GlcNAc(b1-3)Gal(b1-4)GlcNAc(b1-3)Gal(b1-4)GlcNAc(b1-2)Man(a1-6)]Man(b1-4)GlcNAc(b1-4)GlcNAc
In short: as §1

Gal3S(b1-4)GlcNAc = molecular target: Gal3S(b1-4)GlcNAc
In short: as §1

B1: EEA (Euonymus europaeus) (protein)
chain: MASTIIATGPTYRVYCRAAPNYNMIVGKGVAFLAPIDETNELQYWYKDDTYSYIKDEAGLPAFSLVNKATGLTLKHSNHHPVPVKLVTYNPNVVDESVLWSQADDRGDGYSAIRSLTNPASHLEAAPLNDWSYNGAIIMGGVWIDAYNQQWKIEPHTG
glycan array binding signal (z-score) [1]: 0.023
glycan array binding signal (z-score) [2]: 5.83
glycan array binding signal (z-score) [3]: 5.22
glycan array binding signal (z-score) [4]: 3.76
glycan array binding signal (z-score) [5]: 3.77
glycan array binding signal (z-score) [6]: 4.49
glycan array binding signal (z-score) [7]: 6.17
glycan array binding signal (z-score) [8]: 3.94
glycan array binding signal (z-score) [9]: 11.4
glycan array binding signal (z-score) [10]: 5.12
glycan array binding signal (z-score) [11]: 4.01
glycan array binding signal (z-score) [12]: -0.195
glycan array binding signal (z-score) [13]: -0.181
glycan array binding signal (z-score) [14]: -0.21
glycan array binding signal (z-score) [15]: -0.169
glycan array binding signal (z-score) [16]: -0.252
glycan array binding signal (z-score) [17]: -0.124
glycan array binding signal (z-score) [18]: -0.209
glycan array binding signal (z-score) [19]: 4.66
glycan array binding signal (z-score) [20]: -0.157
glycan array binding signal (z-score) [21]: -0.049
glycan array binding signal (z-score) [22]: -0.282
glycan array binding signal (z-score) [23]: -0.235
glycan array binding signal (z-score) [24]: -0.173
glycan array binding signal (z-score) [25]: -0.23
glycan array binding signal (z-score) [26]: -0.101
glycan array binding signal (z-score) [27]: -0.156
glycan array binding signal (z-score) [28]: -0.144
glycan array binding signal (z-score) [29]: -0.159
glycan array binding signal (z-score) (Gal3S(b1-4)GlcNAc): -0.217
